Only a selection was taken, and hits are over-represented in it overall.
Shiga inhibitor – blocks Shiga toxin action in Vero cells. Vero cells, Shiga toxin protein synthesis inhibition reporter. inhibition, % at 38.7 µM. 9.2% of 290,000 active. AID 2315; in the data active means inhibition mostly above about 28%, no sharp cut-off; inactive means mostly below about 43%
CHX counter – counter-screen for Shiga toxin inhibitors: cycloheximide protein synthesis inhibition; max response, %; cell reporter, cycloheximide protein synthesis inhibition counterscreen; 12% of 300,000 active; in the data active means max response mostly above about 13%, no sharp cut-off; inactive means mostly below about 14%; further: read at 38.3 µM for the half of the compounds with a filed dose
AmpC inh detg – blocks E. coli AmpC beta-lactamase in detergent assay | 0.041% of 370,000 active | P00811 | Potency, µM (top dose mostly 114 µM), actives largely listed as inhibitors | AID 485294 | AmpC hydrolysis of nitrocefin, absorbance 480 nm, 0.01% Triton; further: nearly all actives have a fitted effect of over 25% in size
Target sequence (P00811 whole entry, looked up): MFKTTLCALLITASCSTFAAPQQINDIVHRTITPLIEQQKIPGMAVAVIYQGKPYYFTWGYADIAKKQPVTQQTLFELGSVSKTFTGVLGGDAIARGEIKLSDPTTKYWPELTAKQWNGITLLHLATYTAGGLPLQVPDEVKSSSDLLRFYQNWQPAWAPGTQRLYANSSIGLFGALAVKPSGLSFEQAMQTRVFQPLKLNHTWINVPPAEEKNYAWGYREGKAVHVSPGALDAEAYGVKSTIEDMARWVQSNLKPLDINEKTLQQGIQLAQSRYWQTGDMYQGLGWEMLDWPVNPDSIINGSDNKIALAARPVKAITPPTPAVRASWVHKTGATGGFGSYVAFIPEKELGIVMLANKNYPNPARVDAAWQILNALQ
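AmpC (5.3 nM in the dispensed reagent) in 20 mM phosphate pH 7.0 with 0.01% (detergent screen) or 0.0001% Triton X-100 was preincubated with compounds for 15 min at room temperature. Nitrocefin was then added from an 800 uM solution, and hydrolysis was followed at 480 nm.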
NS1 function inh – inhibitors of influenza NS1 protein function; Potency, µM (series often up to 46.1 µM); 0.4% of 270,000 active; AID 2326; calls by dose curve; further: actives are rising curves; nearly all actives have a fitted effect of over 50% in size
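Growth recovery, yeast-based: influenza A NS1 expressed in S. cerevisiae causes slow growth, and suppressors are detected by OD600. The parent strain without NS1 is used as positive control.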
AmpC no deterg – AmpC beta-lactamase inhibition without detergent; 0.52% of 330,000 active; Potency, µM (top dose mostly 57.1 µM), hits mostly inhibitors; P00811; AmpC nitrocefin hydrolysis, absorbance 480 nm, 0.0001% Triton; further: nearly all actives have a fitted effect of over 20% in size
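20 mM phosphate pH 7.0 + 0.01% (detergent screen) or 0.0001% Triton X-100; 5.3 nM AmpC reagent; cpd preinc 15 min RT; nitrocefin (800 uM stock) to start; A480 q20 s × 4 min; Activity was normalised to no-enzyme and no-compound control wells.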
A number is an active result. Unless noted, the call rests on the fitted dose curve; in most records, active means well fitted curve in the direction sought with a large enough effect; inconclusive means small, poorly fitted or top-dose-only effect, or another doubt; inactive means no such curve, though single readings can be large; an effect the other way counts as inactive or inconclusive.

For CNC(=S)N/N=C/c1cccc(OCc2ccccc2F)c1 the results were Shiga inhibitor 52, CHX counter 27, AmpC inh detg inactive, NS1 function inh inactive and AmpC no deterg inactive.
Screening O=C(c1ccc(S(=O)(=O)N2CCc3ccccc3C2)cc1)N1CCCCC1 returned Shiga inhibitor inactive, CHX counter inactive, AmpC inh detg inconclusive and AmpC no deterg inactive.
For CC(=O)c1c(C)nc(Nc2nc(C)c3cc(C)ccc3n2)nc1C the results were Shiga inhibitor 56, CHX counter inactive, AmpC inh detg inactive and AmpC no deterg inactive.
`O=C1c2ccccc2C(Nc2ccc3c(c2)OCO3)N1Cc1ccc2c(c1)OCO2` (stereo not drawn) gave Shiga inhibitor inactive, CHX counter 38, AmpC inh detg inactive, NS1 function inh inactive and AmpC no deterg inactive.
COc1ccc2oc(C(=O)NCCC(C)C)c(C)c2c1 was read as Shiga inhibitor inactive, CHX counter 58.1, AmpC inh detg inconclusive and AmpC no deterg inactive.
`Cc1noc(N)c1C(=O)Nc1ccc(C(C)(C)C)cc1` gave Shiga inhibitor 135.8, CHX counter 39.6, AmpC inh detg inactive, NS1 function inh inactive and AmpC no deterg inactive.
`Cc1ccc(Nc2nc(-c3ccc(O)c(O)c3)cs2)nc1` gave Shiga inhibitor 113, CHX counter 62, AmpC inh detg inactive, NS1 function inh inactive and AmpC no deterg inactive.
For CN1/C(=C\C(=O)c2cccnc2)C(C)(C)c2ccccc21 the results were Shiga inhibitor inactive, CHX counter 15, AmpC inh detg inactive, NS1 function inh inactive and AmpC no deterg inactive.
`c1ccc(-c2nnc(-c3ccccn3)nn2)nc1` gave NS1 function inh inactive.
Screening Cc1ccccc1C(=O)Nc1c(C)nc2ccccn2c1=O returned AmpC inh detg inactive.
COc1ccc(NC(=O)CN2CCCC(C)C2)c([N+](=O)[O-])c1 (stereo not drawn) was read as Shiga inhibitor 32, CHX counter 17, AmpC inh detg inactive, NS1 function inh inactive and AmpC no deterg inconclusive.
For Cc1cc(C)nc(Sc2nc(Nc3ccccc3)nc(Sc3nc(C)cc(C)n3)n2)n1 the results were Shiga inhibitor inactive, CHX counter inactive, AmpC inh detg inactive, NS1 function inh inactive and AmpC no deterg inactive.
For Cc1oc2cc(O)ccc2c(=O)c1Oc1ccc2ccccc2c1 the results were Shiga inhibitor 38.1, CHX counter inactive, AmpC inh detg inactive, NS1 function inh inactive and AmpC no deterg inactive.
`COc1cc(C(=S)N2CCCC2)ccc1OCc1ccccc1` gave Shiga inhibitor 66, CHX counter 30, AmpC inh detg inactive, NS1 function inh inactive and AmpC no deterg inactive.
O=C(CCNC(=O)c1ccccc1)NNC(=O)c1ccccc1Br was read as AmpC no deterg inactive.
For COc1nccnc1NS(=O)(=O)c1ccc(NCc2cc(Br)ccc2O)cc1 the results were Shiga inhibitor 57.1, CHX counter 37.1, AmpC inh detg inactive, NS1 function inh inactive and AmpC no deterg inactive.
COc1ccc(CCNC(=O)c2ccc(Nc3nc4ccccc4n4nnnc34)cc2)cc1OC was read as AmpC inh detg inactive.
For COC(=O)C(c1ccccc1Cl)N1CCc2sccc2C1 (stereo not drawn) the results were Shiga inhibitor inactive and CHX counter inactive.
Screening CC(=O)Nc1ccccc1-c1nc2ccccc2n(C(C)C(=O)Nc2cc(Cl)ccc2C)c1=O (stereo not drawn) returned AmpC inh detg inactive.
For CCn1c(C(=O)OC)cc2c1ccn2-c1ccc(F)cc1 the results were Shiga inhibitor 112.7, CHX counter 54.0, AmpC inh detg inactive, NS1 function inh inactive and AmpC no deterg inactive.
Screening Cc1csc(NC(=O)CCCc2cccs2)n1 returned Shiga inhibitor 48.1, CHX counter 46.4, AmpC inh detg inactive and AmpC no deterg inactive.
`Cc1ccnc(NC(=O)c2cccc(NC(=O)c3ccccc3C)c2)c1` gave Shiga inhibitor inactive, CHX counter inactive, AmpC inh detg inactive, NS1 function inh inactive and AmpC no deterg inactive.
For COc1ccc(NC(=O)c2sc(-c3ccccc3)nc2C)c(OC)c1 the results were Shiga inhibitor inactive, CHX counter inactive, AmpC inh detg inactive, NS1 function inh inactive and AmpC no deterg inactive.

Screening results as filed in PubChem.
